Read-out in assay [1]: Interleukin-1 alpha (IL1a), IL1A (gene 3552)
Put plainly: BSK_BE3C_IL1a: BioMAP Diversity Plus: BE3C Assay for Interleukin-1 alpha (IL1a) Biomarker Activity (AID 2283016). As to conditions: primary human bronchial epithelial cells; actives raise or lower the signal. In a few lines: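 ELISA read-out of IL-1a from human lung bronchial epithelial primary cells, 24 h post-dose. Gain or loss of signal fitted relative to DMSO negative control.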

Read-out in assay [2]: Monocyte Chemoattractant Protein-1 (MCP1), CCL2 (gene 6347)
Put plainly: BSK_3C_MCP1: BioMAP Diversity Plus: 3C Assay for Monocyte Chemoattractant Protein-1 (MCP1) Biomarker Activity (AID 2283017). The conditions noted are these: primary human endothelial cells (HUVEC); actives raise or lower the signal. The procedure, abridged:
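Primary human umbilical vein endothelial cells (3C system) were exposed to test chemical for 24 h, after which MCP-1 was quantified by ELISA. Activity was fitted bidirectionally against DMSO as negative control and baseline.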

Read-out in assay [3]: Monocyte Chemoattractant Protein-1 (MCP1), CCL2 (gene 6347)
Briefly: BSK_4H_MCP1: BioMAP Diversity Plus: 4H Assay for Monocyte Chemoattractant Protein-1 (MCP1) Biomarker Activity (AID 2283018). As to conditions: primary human endothelial cells (HUVEC); actives raise or lower the signal. In a few lines: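 HUVEC primary cells, 24 h post-dose, MCP-1 by ELISA. Gain or loss of signal fitted bidirectionally vs DMSO baseline. Cytotoxicity: SRB stain (0.1% after 10% TCA fixation), read 560 nm, parallel cultures.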

Read-out in assay [4]: Human Leukocyte Antigen - DR isotype (HLADR), HLA-DRA (gene 3122)
Put plainly: BSK_3C_HLADR: BioMAP Diversity Plus: 3C Assay for Human Leukocyte Antigen - DR isotype (HLADR) Biomarker Activity (AID 2283019).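 On outcome: ELISA of cell-surface HLA-DR on HUVEC 24 h after dosing.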 The conditions noted are these: primary human endothelial cells (HUVEC); actives raise or lower the signal. In a few lines:
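Primary human umbilical vein endothelial cells (3C system) were dosed with compound and cell-surface HLA-DR was quantified by ELISA at 24 h. Activity was fitted bidirectionally against DMSO as negative control and baseline.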

Read-out in assay [5]: Interleukin-8 (IL8), CXCL8 (gene 3576)
Put plainly: BSK_3C_IL8: BioMAP Diversity Plus: 3C Assay for Interleukin-8 (IL8) Biomarker Activity (AID 2283020). The conditions noted are these: primary human endothelial cells (HUVEC); actives raise or lower the signal. In a few lines:
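HUVEC, 3C stimulation; 24 h compound exposure; IL-8 read by ELISA; gain or loss of signal fitted relative to DMSO control.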

Read-out in assay [6]: Monokine induced gamma interferon (MIG), CXCL9 (gene 4283)
Put plainly: BSK_3C_MIG: BioMAP Diversity Plus: 3C Assay for Monokine induced gamma interferon (MIG) Biomarker Activity (AID 2283021).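 On AC50: MIG protein level measured by immunoassay in the treated endothelial cultures.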 As to conditions: primary human endothelial cells (HUVEC); actives raise or lower the signal. In a few lines:
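HUVEC, 3C system; 24 h chemical exposure; MIG by ELISA; bidirectional fit vs DMSO baseline.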

Assay [7] addresses human Vitamin D Receptor (VDR), VDR (gene 7421) (UniProt P11473). Briefly: ATG_VDR_TRANS: Attagene TRANS-FACTORIAL HepG2 Assay for human Vitamin D Receptor (VDR) (AID 2283022; active means hit-call score of the fitted dose curve at least 0.9, where 1 is the maximum). The procedure, abridged:
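HepG2 cells were transiently transfected with multiple GAL4-UAS reporter units, so signal reflects exogenous chimeric receptor-Gal4 activity. After 24 h compound exposure, reporter mRNA was measured by RT-PCR, fluorescent labelling and capillary electrophoresis, fitted for gain of signal versus DMSO.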

Read-out in assay [8]: E-selectin (Homo sapiens) (UniProt P16581)
Put plainly: BSK_3C_Eselectin: BioMAP Diversity Plus: 3C Assay for Eselectin Biomarker Activity (AID 2283015).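 On outcome: cell surface E-selectin protein quantified by ELISA 24 h after dosing.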 As to conditions: primary human endothelial cells (HUVEC); actives raise or lower the signal. In a few lines:
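Primary human umbilical vein endothelial cells (3C system) were dosed with chemical and cell-surface E-selectin measured by ELISA 24 h later. Bidirectional curve fitting used DMSO as negative control and baseline.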

In assay [9] the target is human Thyroid Receptor alpha (THRa1), THRA (gene 7067) (UniProt P10827). Put plainly: ATG_THRa1_TRANS: Attagene TRANS-FACTORIAL HepG2 Assay for human Thyroid Receptor alpha (THRa1) (AID 2283014; active means hit-call score of the fitted dose curve at least 0.9, where 1 is the maximum). In a few lines:
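HepG2 cells transiently transfected with multiplexed GAL4-UAS reporter units for exogenous chimeric THRa1-Gal4; reporter mRNA measured 24 h after dosing by RT-PCR, 6-FAM labelling, HpaI digestion and capillary electrophoresis. Gain-of-signal fitted versus DMSO baseline.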

Inconclusive results are not listed. Calls of active or inactive are those of the source. How the source made its calls, unless noted: active means hit-call score of the fitted dose curve at least 0.9, where 1 is the maximum; inactive means score below 0.9.

The term AC50 denotes the midpoint of the concentration-response curve, whichever way the signal moves.

human Vitamin D Receptor (VDR), VDR (gene 7421), sequence (P11473 whole entry, looked up, the tested form may be a part): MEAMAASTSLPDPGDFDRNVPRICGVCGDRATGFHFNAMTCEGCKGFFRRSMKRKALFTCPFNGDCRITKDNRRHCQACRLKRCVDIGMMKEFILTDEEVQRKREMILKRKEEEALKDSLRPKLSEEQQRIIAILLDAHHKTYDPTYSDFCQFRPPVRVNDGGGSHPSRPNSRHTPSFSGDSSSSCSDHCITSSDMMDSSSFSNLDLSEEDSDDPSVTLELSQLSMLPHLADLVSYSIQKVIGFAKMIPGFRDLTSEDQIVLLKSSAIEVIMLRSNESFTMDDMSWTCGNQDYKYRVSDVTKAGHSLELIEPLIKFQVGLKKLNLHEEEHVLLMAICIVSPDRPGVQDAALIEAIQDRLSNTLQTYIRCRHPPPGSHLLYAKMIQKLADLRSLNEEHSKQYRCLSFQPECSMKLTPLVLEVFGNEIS
human Thyroid Receptor alpha (THRa1), THRA (gene 7067), sequence (P10827 whole entry, looked up, the tested form may be a part): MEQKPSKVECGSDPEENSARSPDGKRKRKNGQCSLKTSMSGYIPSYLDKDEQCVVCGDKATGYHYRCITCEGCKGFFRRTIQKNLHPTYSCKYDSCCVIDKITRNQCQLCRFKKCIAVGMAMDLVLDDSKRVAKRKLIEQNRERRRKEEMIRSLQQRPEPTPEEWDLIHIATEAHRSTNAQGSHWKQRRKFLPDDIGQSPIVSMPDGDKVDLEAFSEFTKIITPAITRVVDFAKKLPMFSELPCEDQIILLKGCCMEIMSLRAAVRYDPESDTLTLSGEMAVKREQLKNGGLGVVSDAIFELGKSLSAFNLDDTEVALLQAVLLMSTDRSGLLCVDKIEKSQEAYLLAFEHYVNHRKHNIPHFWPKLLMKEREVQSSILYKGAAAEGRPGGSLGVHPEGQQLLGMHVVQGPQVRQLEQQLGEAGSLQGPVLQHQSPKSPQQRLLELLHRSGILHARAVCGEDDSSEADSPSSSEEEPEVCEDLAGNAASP
E-selectin (Homo sapiens), sequence (P16581 whole entry, looked up): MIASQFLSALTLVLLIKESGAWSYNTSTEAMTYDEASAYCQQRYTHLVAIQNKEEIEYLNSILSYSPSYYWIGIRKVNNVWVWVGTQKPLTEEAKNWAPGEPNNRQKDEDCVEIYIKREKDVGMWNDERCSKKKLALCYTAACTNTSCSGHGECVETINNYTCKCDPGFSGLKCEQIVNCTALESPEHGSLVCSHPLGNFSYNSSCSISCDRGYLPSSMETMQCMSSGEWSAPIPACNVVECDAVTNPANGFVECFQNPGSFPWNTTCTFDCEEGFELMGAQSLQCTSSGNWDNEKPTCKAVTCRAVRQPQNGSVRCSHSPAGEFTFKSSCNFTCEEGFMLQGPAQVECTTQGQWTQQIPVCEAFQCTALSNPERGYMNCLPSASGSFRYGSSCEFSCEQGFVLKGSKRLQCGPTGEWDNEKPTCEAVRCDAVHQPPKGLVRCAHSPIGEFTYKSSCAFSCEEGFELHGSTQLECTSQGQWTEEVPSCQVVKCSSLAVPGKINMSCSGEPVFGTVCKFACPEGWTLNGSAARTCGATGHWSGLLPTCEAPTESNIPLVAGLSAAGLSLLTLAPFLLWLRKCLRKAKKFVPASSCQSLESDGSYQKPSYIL

Consider `CCn1nc(Cc2ccccc2)cc1C1CCN(C[C@H]2C[C@H](N(C)[C@@H](C(=O)O)C(C)C)C[C@@H]2c2cccc(F)c2)CC1`, for which the result in assay [1], in assay [2], in assay [3], in assay [4], in [5] and in [6] was inactive. The result in assay [7] was inactive.
Turning to `CC1=CC(=O)CC(C)(C)C1`, the result in assay [8], in assay [1], in assay [2], in assay [3], in [4] and in [5] was inactive. Moreover, the result in [6] was inactive.
`CNCc1ccc(NC(=O)c2c[nH]c3c2C(=O)CCC3)cc1`: the compound was called inactive in [9], in assay [8], in assay [1], in assay [2], in assay [3] and in assay [4]. Also, the result in assay [5], in [6] and in assay [7] was inactive.
For `Nc1ccc(Nc2ccccc2)cc1`, the results for the AC50 in assay [8] and in [4] were 5.7 µM (active) and 2.83 µM (active), respectively. Further, the outcome in [1], in assay [2], in assay [3], in assay [5] and in assay [6] was inactive.
Consider `CCc1cc(SCc2sc(-c3ccc(C(F)(F)F)cc3)nc2CN2CCN(c3ccc(OC)cc3)CC2)ccc1OCC(=O)O`, for which the AC50 is 7 µM (active) in assay [1]; 12 µM (active) in assay [2]; 8.42 µM (active) in [3]; 11.4 µM (active) in [4]; 16.7 µM (active) in assay [5]; 16.9 µM (active) in [6].
As for `O=c1[nH]c2ccc(S(=O)CCN3CCC(Cc4ccc(F)cc4)CC3)cc2o1` (centres undefined), the outcome in [8], in [1], in [2], in assay [4], in assay [5] and in [6] was inactive. The result in assay [7] was inactive. Moreover, the AC50 in [3] was 4.88 µM (active).
For the compound `O=C1CCC(N2C(=O)c3ccccc3C2=O)C(=O)N1` (centres undefined), the result in assay [9], in assay [1], in [2], in assay [3], in [4] and in [5] was inactive. In addition, in assay [6], the result was inactive.
For `CC/C(=C\C(=N/O)C(N)=O)C(C)[N+](=O)[O-]` (centres undefined), the outcome in [8], in [1], in assay [2], in assay [3], in [4] and in assay [5] was inactive. Further, the outcome in assay [6] and in [7] was inactive.
Consider `COc1ccc(/C=C/S(=O)(=O)NC(=O)c2ccc(C)cc2Cl)cc1`, for which the result in assay [8], in assay [1], in [2], in assay [3], in assay [4] and in assay [5] was inactive. The outcome in [6] and in assay [7] was inactive.
As to `CC(C)=CCCC(C)CCO` (centres undefined), the outcome in assay [8], in [1], in assay [2], in [3], in assay [4] and in assay [5] was inactive. Further, the outcome in assay [6] was inactive.
Turning to `NC(=O)NO`, the result in assay [1], in assay [2], in assay [3], in [4], in assay [5] and in assay [6] was inactive. Moreover, the outcome in assay [7] was inactive.
`CCCCCCCCO`: the outcome in assay [1], in assay [2], in [3], in assay [4], in assay [5] and in assay [6] was inactive. Also, the compound was classed as inactive in assay [7].
With `CN(C)c1ccc(Cc2ccc(N(C)C)cc2)cc1`, the result in assay [9], in [1], in assay [2], in [3], in assay [6] and in assay [7] was inactive. Besides, the AC50 is 31.8 µM (active) in assay [4] and 20 µM (active) in assay [5].
Regarding `CC(C)=CCC/C(C)=C\CO`, the result in [8], in [1], in assay [2], in [3], in [4] and in assay [5] was inactive. In addition, the result in assay [6] and in assay [7] was inactive.
On to `Nc1cccc(N)c1`, for which the compound was classed as inactive in assay [9], in assay [8], in assay [1], in assay [2], in [3] and in [4]. The result in assay [5], in assay [6] and in assay [7] was inactive.
`CCOCCO`: the outcome in assay [1], in [2], in [3], in assay [4], in assay [5] and in assay [6] was inactive.
Turning to `CC(=O)c1ccc2c(c1)[C@H](NC(=O)c1ccc(F)cc1)[C@@H](O)C(C)(C)O2`, the result in assay [8], in assay [1], in [2], in assay [3], in [4] and in assay [5] was inactive. For the same compound, the outcome in assay [6] was inactive.
In the case of `COC(=O)CC(=O)OC`, the result in [8], in assay [1], in [2], in assay [3], in assay [4] and in [5] was inactive. Moreover, the outcome in assay [6] and in assay [7] was inactive.
Consider `CCOC(=O)c1ccc(C2CCC(NC[C@H](O)COc3ccc(O)c(NS(C)(=O)=O)c3)CC2)cc1` (some centres undefined), for which the outcome in assay [8], in assay [1], in [3] and in assay [6] was inactive. For the same compound, the AC50 is 27.9 µM (active) in assay [2], 31.1 µM (active) in assay [4] and 27.7 µM (active) in assay [5].
On to `Nc1nc2ncc(CNc3ccc(C(=O)N[C@@H](CCC(=O)O)C(=O)O)cc3)nc2c(=O)[nH]1`, for which the compound was called inactive in assay [9], in assay [1], in [2], in assay [3], in [4] and in [5]. Also, the result in assay [6] and in assay [7] was inactive.
Take `COc1cccc(-c2ccc(/C=C\CN3CCCCCC3)cc2Cl)c1`: the compound was called inactive in assay [9] and in [7]. Besides, the AC50 in [1] is 29 µM (active); in assay [2], 30.9 µM (active); in assay [3], 25 µM (active); in [4], 27.8 µM (active); in assay [5], 31.9 µM (active); in assay [6], 34.3 µM (active).
For `O=C1CCCCCN1`, the outcome in assay [1], in [2], in [3], in assay [4], in [5] and in [6] was inactive. In addition, in [7], the compound was called inactive.
As for `CCOc1cccc(-n2cc(C(=O)N3CCN(c4cc(C(=O)O)c5ccccc5c4)CC3)nc2-c2ccc(C)cc2)c1`, the result in assay [9] and in [7] was inactive. For the same compound, the AC50 in [1] is 29.2 µM (active); in [2], 23 µM (active); in [3], 23.3 µM (active); in assay [4] it was 15.3 µM (active); in assay [5] it was 11.9 µM (active); in assay [6], 35.5 µM (active).
As for `O=C(O)c1cccc(N(Cc2cccnc2)c2ccc(OC(F)F)c(OC(F)F)c2)c1`, the outcome in assay [1], in [2], in assay [3], in assay [5], in assay [6] and in assay [7] was inactive. Further, the AC50 in [4] is 9.02 µM (active).
